# Screens from PubChem.
# Hits are enriched below; roughly 6% of the tested compounds scored in any of these assays.
# Tau fibril FP: blocks human tau fibril formation measured by polarization; AID 1468; K18 P301L tau heparin fibrillization, Alexa594 FP, 6 h; 280,000 compounds, 0.39% hits; Potency, µM (highest dose often 57.7 µM), inactives show at the top dose activity, negative = inhibition, hits mostly inhibitors; P10636; also: nearly all actives have a fitted effect of over 55% in size
# Target sequence (P10636 561-689 P618L limits assumed): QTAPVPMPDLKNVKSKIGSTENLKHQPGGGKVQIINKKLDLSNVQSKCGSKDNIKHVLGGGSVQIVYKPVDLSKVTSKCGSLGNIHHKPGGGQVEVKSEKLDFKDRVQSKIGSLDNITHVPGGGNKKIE
#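 FP of Alexa 594-tau after heparin (20 uM) induction. Substrate: human K18 P301L, 15 uM unlabeled, 0.24 uM labeled. Buffer 100 mM sodium acetate pH 7. 6 hr, 37 C.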
# Sfp PPTase inh: Sfp phosphopantetheinyl transferase inhibition | Q9F4F7 | Biochemical Sfp PPTase activity, qHTS | Potency, µM, without a hit: largest response in the series, negative = inhibition, usual class: inhibitors | 310,000 compounds, 3.5% hits;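 also: the enzyme is Sfp with the accession as filed and its product quenches rhodamine fluorescence; 0% = enzyme reaction without inhibitor and -100% = no enzyme wells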
#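 Fluorescence-quenching assay with 15 nM Sfp, 5 uM rhodamine-CoA and 12.5 uM BHQ-2-labelled ybbR peptide in pH 7.6 Hepes/MgCl2 buffer. Enzyme was pre-incubated with compound for 15 min at room temperature. Rate was taken from the 30-min fluorescence change (525/598 nm).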
# Tau fibril ThT: blocks human tau fibril formation measured by thioflavin T; P10636; recombinant tau K18 P301L, heparin-induced fibrillization, ThT fluorescence; Potency, µM (series often up to 57.4 µM), without a hit: top-dose activity, negative = inhibition, most hits filed as inhibitors; 270,000 compounds, 2.1% hits; also: nearly all actives have a fitted effect of over 55% in size
#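 Tau K18 P301L fragment (15 uM unlabeled plus 0.24 uM Alexa 594-labeled) in 100 mM sodium acetate pH 7 with compound, fibrillization induced by 20 uM heparin for 6 hr at 37 C. Thioflavin T (30 uM) added, fluorescence read after 1 hr (ex 450, em 510 nm).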
# PLK1 PBD block: inhibitors of human PLK1 polo-box domain binding; P53350; AID 720504; Plk1 PBD binding of FITC phosphopeptide, fluorescence polarization; 360,000 compounds, 2.8% hits; Potency, µM, inactives show max response, negative = inhibition, usual class: inhibitors; also: series mostly up to about 57 µM; nearly all actives have a fitted effect of over 65% in size
# Tau fluor cs: counter-screen for tau fibril formation inhibitors; tau K18 P301L (four-repeat tau fragment) Alexa594 fluorescence, heparin fibrillization; Potency, µM (highest dose often 57.7 µM), for the others: at the highest dose activity change, negative = decrease; 280,000 compounds, 0.93% hits; AID 1463; also: nearly all actives have a fitted effect of over 55% in size
#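 Human K18 P301L tau (15 uM unlabeled plus 0.24 uM Alexa 594-labeled, final) in 100 mM sodium acetate pH 7 was mixed with compound and 20 uM heparin and incubated 6 hr at 37 C.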
# VDR inhibitor: vitamin D3 receptor (human) inhibition; P11473; VDR-SRC2-3 peptide fluorescence polarization, 2 h; Potency, µM, for the others: max response, negative = inhibition, usual class: inhibitors; 400,000 compounds, 0.93% hits; AID 504847
#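 Two reagent solutions held at 4 deg C in the dark were dispensed, compounds pinned at 23 nl, and the mixture incubated 2 h at room temperature. Read-out: fluorescence polarization of VDR–SRC2-3 peptide binding.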
# * marks the source's active call; other numbers are inactive results; ? = inconclusive; . = not tested or not shown; [ ] = dose if it differs, or a comment. Calls follow the shape of the dose curve; as a rule, active = well fitted curve in the direction sought with a large enough effect; inconclusive = small, poorly fitted or top-dose-only effect, or another doubt; inactive = no such curve, though single readings can be large; an effect the other way counts as inactive or inconclusive. Unless noted, % is scaled to controls: 0 for no effect and ±100 for the full control effect; potency is read from the fitted curve at half-maximal effect.
SMILES,Tau fibril FP,Sfp PPTase inh,Tau fibril ThT,PLK1 PBD block,Tau fluor cs,VDR inhibitor
Cc1ccc2oc3c(c(=O)c2c1)C(c1ccccc1F)N(CCCN(C)C)C3=O (centres undefined),-1%,.,3%,.,-5%,-14%
Cn1c(=O)c(=O)n(C)c2cc(NS(=O)(=O)c3ccc(Br)cc3)c(Cl)cc21,-8%,.,-16%,.,-7%,0%
COc1cccc(-c2ccc3c(N)c(C(=O)c4ccc(F)cc4)sc3n2)c1,?,.,?,.,3.2µM*[quencher],-19%
Cc1ccsc1C(=O)N1CCCC(CO)(Cc2ccccc2F)C1 (centres undefined),.,7%,.,-13%,.,-9%
Cc1cc(Br)c(NC(=O)CN2C(=O)NC3(CCOc4ccccc43)C2=O)c(Br)c1 (centres undefined),.,.,.,-5%,.,.
COc1cccc(C(C2C(=O)CC(C)(C)CC2=O)C2C(=O)CC(C)(C)CC2=O)c1,.,-29%,.,?,.,?
COc1cc(NC(=O)Cn2nc3c(cc2=O)CC(C)CC3)cc(OC)c1OC (centres undefined),-7%,.,2%,.,-10%,-4%
CCc1ccc2oc(-c3ccc(C)c(NC(=O)Cc4ccccc4)c3)nc2c1,-3%,.,?,.,5%,-1%
Cc1nnc(NN)n(N)c1=O,?,10µM*,?,-4%,-13%,-8%
CCOC(C)=O,.,13%,.,.,.,2%
O=C(C=Cc1ccccc1Cl)c1ccccc1,.,.,.,-16%,.,35µM*
COc1ccc(CCN2CCCn3c2nc2c3c(=O)n(CC(N)=O)c(=O)n2C)cc1OC,.,-24%,.,5%,.,1%
S=c1[nH]nc(-c2cccs2)n1/N=C/c1c(Cl)cccc1Cl,2%,-60%,-16%,6.7µM*,-16%,?
CCOC(=O)N1C(COCc2ccccc2)C=CCS1(=O)=O (centres undefined),.,28%,.,.,.,-14%
S=c1[nH]nc(C2CCCCC2)n1/N=C/c1c(Cl)cccc1Cl,.,-10%,.,30µM*,.,-4%
COc1cc(-c2nc(S(=O)(=O)c3ccc(C)cc3)c(N3CCOCC3)o2)cc(OC)c1OC,-2%,?,?,-14%,-6%,79µM*
Cc1cc(C(=O)N/N=C/c2cc(N=Nc3ccccc3)ccc2O)n[nH]1,1%,-14%,7.1µM*,-5%,?,-5%
O=C(C1=C(Nc2ccccc2)c2ccccc2S(=O)(=O)N1)c1ccccc1,?,89µM*,?,-6%,-15%,-4%
CC(C)=NOc1nc(N(C)C)nc(N2CCOCC2)n1,-4%,-3%,-12%,30µM*,-15%,?
COc1ccc(C[C@H]2CN3C(=NC[C@@H]3Cc3ccc(O)cc3)N2CCNC(=O)c2ccc(C)c(Br)c2)cc1,2%,-19%,-18%,-14%,-20%,5%
Cc1ccc2c(c1)S(=O)(=O)N(C)C(c1ccccc1)=C2,.,.,.,2%,.,-5%
Cc1nn(C)c2c1c(C(F)(F)F)cc(=O)n2CC(=O)N1CCCCC1C (centres undefined),?,.,-6%,.,-9%,10%
CN(C)N1C(N)=C(C#N)C(c2cccs2)C2=C1CCCC2=O (centres undefined),1%,-20%,-16%,30µM*,-10%,0%
Cc1cc(C)c(NC(=S)NCCCSC2CCCCC2)c(C)c1,2%,45µM*,-17%,24µM*,-16%,-2%
O=C(Nc1ccccc1)Nc1cccc2ccccc12,-9%,-9%,?,-1%,-21%,4%
CNC(=S)N/N=C/c1ccc(C(C)C)cc1,.,.,.,3µM*,.,-12%
Cc1cc(C)n(-c2nc3cc(Cl)ccc3nc2N2CCN(c3ccccc3F)CC2)n1,-1%,.,-10%,.,-11%,2%
Cn1c(=O)c2c(ncn2CC(=O)N2CCN(c3ccc(F)cc3)CC2)n(C)c1=O,1%,13%,-7%,27µM*,2%,-15%
N#CCC(=O)Nc1ccc(C(=O)N2CCN(c3ccccn3)CC2)cc1,.,27%,.,4%,.,-5%
